Experimental data published in article PMC4336329 (PLoS ONE, 2015).
Out of some 310,000 compounds screened, about 14,000 (4.5%) showed an effect of 50% or more. Effects have a minus sign here. Many of the other results were omitted from the sample, so strong results are more common in it than they were.

Target: human ether-à-go-go-related gene (hERG) potassium channel (human, UniProt Q12809)
Assay: primary screen, population patch clamp on CHO cells stably expressing hERG; higher = less effect of the substance
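Note: peak tail current of the secondary pulse compared with the same well before compound.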

human ether-à-go-go-related gene (hERG) potassium channel, sequence (Q12809 whole entry, looked up): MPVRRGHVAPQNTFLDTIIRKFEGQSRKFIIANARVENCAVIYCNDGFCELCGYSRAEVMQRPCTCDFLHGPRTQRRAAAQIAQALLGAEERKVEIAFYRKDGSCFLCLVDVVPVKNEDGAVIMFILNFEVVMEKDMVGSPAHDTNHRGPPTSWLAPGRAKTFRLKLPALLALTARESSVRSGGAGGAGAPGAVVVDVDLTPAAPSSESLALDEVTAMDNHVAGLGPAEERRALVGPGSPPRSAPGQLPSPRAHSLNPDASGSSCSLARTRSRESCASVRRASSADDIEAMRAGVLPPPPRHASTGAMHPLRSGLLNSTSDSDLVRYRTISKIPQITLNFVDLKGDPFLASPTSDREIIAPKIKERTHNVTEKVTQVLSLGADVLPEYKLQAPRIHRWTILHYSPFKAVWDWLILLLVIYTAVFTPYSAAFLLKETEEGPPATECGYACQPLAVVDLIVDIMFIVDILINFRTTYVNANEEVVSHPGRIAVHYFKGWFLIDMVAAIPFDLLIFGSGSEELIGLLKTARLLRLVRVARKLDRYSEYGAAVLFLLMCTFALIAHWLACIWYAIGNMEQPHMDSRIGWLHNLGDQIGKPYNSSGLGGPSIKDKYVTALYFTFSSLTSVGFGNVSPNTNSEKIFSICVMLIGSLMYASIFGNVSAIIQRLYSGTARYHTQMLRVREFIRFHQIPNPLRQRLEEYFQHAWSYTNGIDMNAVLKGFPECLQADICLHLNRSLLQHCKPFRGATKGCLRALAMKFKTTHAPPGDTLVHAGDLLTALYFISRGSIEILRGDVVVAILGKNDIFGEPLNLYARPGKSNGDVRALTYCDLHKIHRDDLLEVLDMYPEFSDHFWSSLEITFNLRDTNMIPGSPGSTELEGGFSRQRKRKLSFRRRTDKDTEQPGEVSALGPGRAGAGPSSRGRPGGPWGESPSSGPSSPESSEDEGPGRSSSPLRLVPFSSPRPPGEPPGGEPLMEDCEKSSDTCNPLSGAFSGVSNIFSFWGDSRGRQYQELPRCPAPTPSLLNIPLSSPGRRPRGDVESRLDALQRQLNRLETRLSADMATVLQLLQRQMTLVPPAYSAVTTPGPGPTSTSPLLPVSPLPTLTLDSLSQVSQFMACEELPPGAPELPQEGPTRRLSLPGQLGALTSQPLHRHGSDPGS

| SMILES | hERG current change (%, negative = inhibition) at 10uM [%] |
| --- | --- |
| CCOc1cc(C)c(C(C)C)cc1S(=O)(=O)n1ccc(C)n1 | -29.4 |
| Cc1cc(NC(=O)CN2C(=O)NC(C)(c3ccc(Cl)cc3)C2=O)no1 (centres unmarked) | 39.2 |
| CCOC(=O)c1ccc(NC(=S)N(CCCN2CCCCC2)Cc2ccco2)cc1 | -72.7 |
| Br.N=c1n(CCN2CCOCC2)c2ccccc2n1Cc1ccccc1Br | -72.9 |
| COc1ccccc1/C=C/CN1CCC(Oc2ccc(C(=O)N3CCCCC3)cc2)CC1 | -44.6 |
| N=c1c2c3c(sc2ncn1Cc1ccco1)CCCCC3 | -62 |
| O=C(Nc1ccccc1Cl)c1cc(S(=O)(=O)N2CCCCC2)ccc1N1CCOCC1 | -39.7 |
| CCC(=O)c1ccc(N2CCCCC2)c(F)c1 | 8.26 |
| Cc1ccc(NC(=O)CCSc2nnc3ccccn23)cc1 | 2.6 |
| Cc1ccc(S(=O)(=O)N2CCN(c3nccnc3C#N)CC2)cc1 | -54.8 |
| Cc1csc(NC(=O)C2C3C=CC(C3)C2C(=O)O)n1 (centres unmarked) | -6.11 |
| CCn1c2nc(SCCN3CCOCC3)nnc2c2cc(C)cc(C)c21 | -95.3 |
| COc1cccc(COc2ccc3c(C)c(Cc4ccccc4)c(=O)oc3c2)c1 | 6.98 |
| FC(F)Sc1ccc(-n2cc(-c3ccc(Cl)cc3)[n+]3c2CCC3)cc1.[Br-] | -74.3 |
| Cc1cc(NC(=O)COc2cccc(Oc3ccccc3)c2)no1 | 13.5 |
| NC(=O)N/N=C/c1cn(-c2ccccc2)nc1-c1ccccc1 | -6.63 |
| O=C(NNC(=O)C1CCC1)c1cccc(Cl)c1 | -5.52 |
| CCc1ccc(OCC(=O)Nc2ccc(CN3CCCCC3)cc2)cc1 | -18 |
| Cc1ccc(/C=C2/SC(=S)N(CCCC(=O)Nc3cc([N+](=O)[O-])ccc3O)C2=O)cc1 | 13.1 |
| Cc1ccccc1-c1nc(CS(=O)CC(=O)NCc2ccccc2)c(C)o1 (centres unmarked) | -21 |
| O=C(Nc1cccc(Cl)c1)c1cc(S(=O)(=O)N2CCCCC2)c[nH]1 | -9.13 |

| SMILES | hERG current change (%, negative = inhibition) at 10uM [%] |
| --- | --- |
| CCCCn1c(N2CCC(Cc3ccccc3)CC2)nc2c1c(=O)[nH]c(=O)n2C | -49.4 |
| Br.CCOC(=O)CN1C2=NCCN2c2ccccc21 | 18.1 |
| O=C(Cn1nc(CNc2ccc(Cl)cc2)[n+]2c1CCCCC2)c1ccc(Cl)cc1.[Br-] | -8.17 |
| CNC(C)C(=O)NC(C(=O)N1CCCC1C(=O)NNc1ccccc1)C(C)C.O=CO (centres unmarked) | 5.01 |
| CCOC(=O)CC1COCCN1C(=O)c1cc(COc2ccc(F)cc2Cl)on1 (centres unmarked) | -23.2 |
| Cc1cc(Cl)c(OCCOCCN2CCC(C)CC2)c(Br)c1.O=C(O)C(=O)O | -57.6 |
| CCCCCNCC(=O)Nc1cc(C(F)(F)F)ccc1OCCOC | -34.2 |
| Cc1cccc(N2CCN(S(=O)(=O)c3c(C(=O)N4CCCCC4)c(C)n(C)c3C)CC2)c1C | -9.26 |
| O=C(O)c1ccc2c3c(cccc13)C(=O)N(c1cccc3ccccc13)C2=O | 34.3 |
| Cc1ccc(S(=O)(=O)N2CCCCC2)c2nsnc12 | -54.9 |
| CN1CCN(C(=S)C(=O)NCc2ccccc2)CC1 | -2.07 |
| CCCCCC(O)(CCN1CCCCC1)c1ccc(OCC)cc1.Cl (centres unmarked) | -77.1 |
| COc1ccc(N(CC(=O)NC(C)c2ccccc2)S(=O)(=O)c2ccc(C)cc2)cc1 (centres unmarked) | -22.1 |
| O=C(C1CCC(=O)N1Cc1ccccc1Cl)N1CCC2(CC1)OCCO2 (centres unmarked) | -29.7 |
| COC(=O)C1=C(C(=O)OC)[C@@H]2N(C)c3ccccc3[C@@]23C[C@@H](C(=O)OC)N=C3N1 | -2.81 |
| N#Cc1ccc(Oc2nc(Nc3ccc(F)cc3)nc(N3CCCC3)n2)cc1 | 1.63 |
| Cl.NCC(c1ccccc1)(c1ccccc1)c1ccccc1 | -15.5 |
| Cc1cc(N2CCN(C/C=C/c3ccccc3)CC2)n2ncnc2n1 | -71.5 |
| COc1ccc(-n2nc(C(=O)NCc3ccco3)c3ccccc3c2=O)cc1 | -17.1 |
| CC(=O)c1c(C)nc2ccccc2c1N | -10.1 |
| CCCN(CC(=O)Nc1ccccc1C)C(=O)c1ccc(C)c(S(=O)(=O)N2CCCCC2)c1 | -11.3 |

| SMILES | hERG current change (%, negative = inhibition) at 10uM [%] |
| --- | --- |
| O=C(NCc1ccco1)C1CCN(S(=O)(=O)N2CCOCC2)CC1 | -13.1 |
| Cc1cc(C)c2sc(N(CCCN(C)C)C(=O)c3ccc(S(=O)(=O)N4CCCc5ccccc54)cc3)nc2c1.Cl | 0.702 |
| CN1CCC(OC(=O)c2ccccc2)CC1.Cl | 7.92 |
| COc1cc(C(=O)NCCC(c2ccccc2)c2ccccc2)cc(OC)c1OC | 0.15 |
| COCCCNCCOCCOc1ccc(Cl)cc1Br.O=C(O)C(=O)O | -51.9 |
| COc1ccc(S(=O)(=O)N2CCCC(C(=O)Nc3ccc(NC(=O)c4ccccn4)cc3)C2)cc1 (centres unmarked) | 4.17 |
| NC(=O)/C(=C/c1ccco1)NC(=O)/C=C/c1ccccc1 | -5.56 |
| Cc1ccc(Nc2c3c(nc4ccccc24)CCC3)cc1.Cl | -78.8 |
| Cl.O=C(COc1ccc(Cl)cc1Cl)NCCCn1ccnc1 | -38.6 |
| Cc1ccc(NC(=O)Cn2c(CCC(=O)O)ccc2-c2cccs2)cc1Cl | -75.3 |
| CCn1cc(CNC(=O)/C=C/c2ccc([N+](=O)[O-])cc2)cn1 | -33.6 |
| COc1ccc(CN2CCN(c3ccccn3)CC2)c(OC)c1C.O=C([O-])C(=O)[O-] | -55.8 |
| COC(=O)c1coc(-c2ccc(C)cc2)c1C(=O)OC | 1.6 |
| Cc1ccc(CNC(=O)CCCNS(=O)(=O)c2cccc3nonc23)cc1 | -11.4 |
| CCc1ccc(-c2nc(CN3CCC(C(=O)N4CCN(c5ccccc5)CC4)CC3)c(C)o2)cc1 | -71.3 |
| CC(=O)Nc1cc(-c2nn(CC(=O)N3CCCCC3)c(=O)c3ccccc23)ccc1N1CCOCC1 | 2.8 |
| O=C(COc1ccc(Br)cc1)NNC(=O)c1ccc(-n2cncn2)c([N+](=O)[O-])c1 | -61 |
| O=[N+]([O-])c1ccc(N2CCN(C(=S)NCc3ccc(Cl)cc3)CC2)cc1 | -8.05 |
| CSc1ccc(CN2CCN(C(C)C)C(CCO)C2)cc1 (centres unmarked) | -24 |
| CC(C)(C)NC(=O)c1ccc2c(c1)C1C3CCC(C3)C1C(c1ccccc1)N2 (centres unmarked) | 5.59 |
| N#Cc1nc(-c2cccs2)oc1NCCc1ccccc1 | 3.08 |

| SMILES | hERG current change (%, negative = inhibition) at 10uM [%] |
| --- | --- |
| CCOc1ccc2nc(/N=C/c3nc(-c4ccccc4)oc3O)sc2c1 | 4.73 |
| O=c1cc(Nc2ccc3c(c2)OCCO3)[nH]c(=O)n1-c1ccc(Cl)cc1 | -0.327 |
| CN(Cc1ccccc1)CC(O)COc1ccc(CNCc2nccn2C)cc1 (centres unmarked) | -72.5 |
| Cc1cc(C)cc(NC(=O)C(OC(=O)c2ccc(O)cc2)c2ccccc2)c1 (centres unmarked) | -15.2 |
| Cc1cc(=O)oc2cc(OCCCC[n+]3ccccc3)ccc12.[Br-] | 4.72 |
| C[C@H](O)[C@@]1(O)CC[C@H]2[C@@H]3CC[C@@H]4C[C@H](O)CC[C@]4(C)[C@H]3CC[C@@]21C | -0.0961 |
| COc1ccccc1C(=O)C1CCCN(C(=O)c2cc(C(C)C)no2)C1 (centres unmarked) | -5.26 |
| O=C1C2(c3ccccc3)CN(CCCO)CC1(c1ccccc1)CN(CCCO)C2 | -50.4 |
| O=C(Nc1ccc(Cl)cc1)c1ccc2c(=O)n3c(nc2c1)CCCCC3 | -32.5 |
| O=C(Nc1ccccn1)c1cc(-c2cccc(Cl)c2)nc2ccccc12 | 13.3 |
| C=CCN1C(=O)c2ccc(C(=O)N(CC)CC(=O)Nc3ccc(OC)cc3)cc2C1=O | -20 |
| O=C(NCC(=O)N1CCCC1C(=O)O)OC1CCCCC1 (centres unmarked) | -6.8 |
| CSc1ccc(S(=O)(=O)Nc2ccc(NC(C)=O)cc2)cc1 | -11.3 |
| CCCN1CCN(CCCNC(=O)c2cc3c(=O)[nH]c4ccc(C)cc4c3s2)CC1 | -29.5 |
| CSCC(C)N1CCC(n2nccc2NC(=O)c2ccccc2C)CC1 (centres unmarked) | -16.6 |
| O=C(NC(=S)Nc1ccccc1F)c1ccc(Br)o1 | 8.98 |
| COc1cc(O)c(C(CC(=O)N2CCCC2)c2ccc3c(c2)OCO3)c(OC)c1 (centres unmarked) | 6.4 |
| CN(C)Cc1c(-c2ccc(Cl)cc2)nc2ccccn12 | 0.0702 |
| CN(c1ccc(OCC(=O)NCCc2ccccc2)cc1)S(=O)(=O)c1ccc(Cl)cc1 | 15.2 |
| CCC(=O)Oc1ccc2c(c1)OC1(OC(C)=O)OC(C)CC1=C2C (centres unmarked) | -5.19 |
